Screening data (PubChem BioAssay)
L3MBTL1 block: L3MBTL1 (human) inhibition; Q9Y468; Potency, µM (series often up to 57.1 µM), inactives show at the top dose activity, negative = inhibition, actives largely listed as inhibitors; AlphaScreen L3MBTL1–H3K9me1 peptide binding; 230,000 compounds, 0.66% hits; further: on the % scale 0 is the no-effect control and ±100 the full control effect; nearly all actives have a fitted effect of over 60% in size
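AlphaScreen proximity signal between nickel-chelate acceptor and streptavidin donor beads (final 10 ug/mL) reports binding of 50 nM L3MBTL1 to 75 nM biotin-H3 K9me1 peptide; complex incubated with compounds 30 min at room temperature; cefsulodin titration as control.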
PLK1 PBD block: blocks phosphopeptide binding to human PLK1 polo-box domain; P53350; Plk1 PBD binding of FITC phosphopeptide, fluorescence polarization; Potency, µM, inactives show max response, negative = inhibition, most hits filed as inhibitors; 360,000 compounds, 2.8% hits; further: series mostly up to about 57 µM; on the % scale 0 is the no-effect control and ±100 the full control effect; nearly all actives have a fitted effect of over 65% in size
BAZ2B block: inhibitors of human BAZ2B bromodomain. Q9UIF8. AlphaScreen BAZ2B-H3K14Ac peptide displacement. Potency, µM (titrated, usually from 114 µM), for inactives: top-dose activity change, negative = inhibition, most hits filed as inhibitors. 360,000 compounds, 4.4% hits; further: on the % scale 0 is the no-effect control and ±100 the full control effect; nearly all actives have a fitted effect of over 60% in size
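BAZ2B 50 nM plus b-H3(5-23)K14Ac 50 nM, PBS pH 7.4/0.01% Tween-20, 30 min RT; compound added (max 110 uM), 30 min RT; streptavidin donor/Ni-chelate acceptor beads 10 ug/mL final, 20 min dark; AlphaScreen read.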
JMJD2A Tudor: blocks the human JMJD2A Tudor domain. O75164. AlphaScreen JMJD2A-Tudor / H3K4me3 peptide binding. Potency, µM (doses to about 114 µM), inactives show top-dose activity change, negative = inhibition, most hits filed as inhibitors. 390,000 compounds, 4.4% hits. AID 504339; further: on the % scale 0 is the no-effect control and ±100 the full control effect; nearly all actives have a fitted effect of over 50% in size
VDR inhibitor: inhibitors of human vitamin D receptor; VDR-SRC2-3 peptide fluorescence polarization, 2 h; AID 504847; Potency, µM, for the others: max response, negative = inhibition, hits mostly inhibitors; 400,000 compounds, 0.93% hits; further: on the % scale 0 is the no-effect control and ±100 the full control effect
Target sequence (P11473 whole entry, looked up): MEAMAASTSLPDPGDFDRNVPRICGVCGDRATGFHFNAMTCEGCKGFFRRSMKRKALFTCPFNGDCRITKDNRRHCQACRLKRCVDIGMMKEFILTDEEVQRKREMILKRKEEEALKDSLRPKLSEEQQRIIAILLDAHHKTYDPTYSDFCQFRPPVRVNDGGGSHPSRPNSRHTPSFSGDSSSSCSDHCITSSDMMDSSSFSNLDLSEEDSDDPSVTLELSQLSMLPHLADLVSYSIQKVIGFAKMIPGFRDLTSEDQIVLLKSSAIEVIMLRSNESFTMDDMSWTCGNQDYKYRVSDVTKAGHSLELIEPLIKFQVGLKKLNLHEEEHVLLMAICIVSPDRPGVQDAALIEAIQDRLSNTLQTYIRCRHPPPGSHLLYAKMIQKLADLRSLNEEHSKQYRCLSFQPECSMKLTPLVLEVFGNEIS
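The screen uses fluorescence polarization to detect compounds that interfere with recruitment of the SRC2-3 coactivator peptide to VDR; plates are read after 2 h at room temperature.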
HP1b chromo inh: blocks HP1-beta chromodomain binding to methylated histone tails; P83916; AlphaScreen HP1-beta / biotin-H3K9me3 peptide binding; Potency, µM (series often up to 114 µM), inactives show at the top dose activity change, negative = inhibition, hits mostly inhibitors; 390,000 compounds, 0.56% hits; AID 540317; further: nearly all actives have a fitted effect of over 70% in size
Target sequence (P83916 whole entry, looked up): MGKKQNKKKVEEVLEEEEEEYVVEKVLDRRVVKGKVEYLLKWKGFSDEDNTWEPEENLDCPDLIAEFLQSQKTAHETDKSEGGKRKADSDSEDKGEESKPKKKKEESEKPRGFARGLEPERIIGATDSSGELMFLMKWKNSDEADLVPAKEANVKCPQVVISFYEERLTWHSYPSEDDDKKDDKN
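Compound inhibition of the preformed complex between 50 nM HP1-beta and 50 nM biotinylated H3K9me3 peptide was read by AlphaScreen. Buffer was PBS pH 7.4 with 0.01% Tween-20. Incubations ran 30 min at room temperature, with 10 ug/mL donor/acceptor beads.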
* marks the source's active call; other numbers are inactive results; ? = inconclusive; / = not tested or not shown; [ ] = remark or other dose. Rows were chosen to be rich in hits. Some 6.9% of all compounds tested hit in one or more screens of this group. The call rests on the fitted dose curve; in most records, active means well fitted curve in the direction sought with a large enough effect; inconclusive means small, poorly fitted or top-dose-only effect, or another doubt; inactive means no such curve, though single readings can be large; an effect the other way counts as inactive or inconclusive. Potency means the concentration at half of the fitted maximal effect.

SMILES	L3MBTL1 block	PLK1 PBD block	BAZ2B block	JMJD2A Tudor	VDR inhibitor	HP1b chromo inh
COc1cc(S(=O)(=O)N(Cc2cccnc2)Cc2ccco2)ccc1-n1cnnn1	-8%	-3%	56µM*	28µM*	-6%	-1%
CN(C)CCCN1c2ccccc2Sc2ccc(Cl)cc21	-21%	-4%	40µM*	20µM*	?	?
CCS(=O)(=O)n1nc(-c2ccc(C)cc2)nc1N	3%	-13%	6%	5%	-1%	42%
CCC(c1nnnn1Cc1ccc2c(c1)OCO2)N1CCN(c2ccc(OC)cc2)CC1 (stereo not drawn)	-28%	-3%	32µM*	?	12%	-42%
CN(C1CCCC1)C1CCN(C(=O)CNC(=O)/C=C/c2ccccc2)CC1	1%	-8%	-4%	-14%	-2%	14%
C=CCc1ccc(OCCN2CCc3ccccc3C2)c(OC)c1	-5%	-13%	50µM*	?	6%	?
COc1ccc2sc(SCCCS(=O)(=O)O)[n+](CCCS(=O)(=O)[O-])c2c1	-6%	-19%	56µM*	16µM*	?	27%
O=C(CS(=O)c1ccc(C(F)(F)F)cc1[N+](=O)[O-])Oc1ccc(Cl)cc1 (stereo not drawn)	/	13µM*	-7%	-27%	50µM*	-11%
CCO/C=C1/C(=O)N(c2ccc(OC)cc2)C(=O)c2ccccc21	4%	17µM*	-15%	-23%	-23%	27%
O=C(O)C1CSC2(CCN(Cc3ccccc3)CC2)N1 (stereo not drawn)	43%	-1%	56µM*	10µM*	-2%	?
CN(C)c1ccc(CNC(=O)CCn2cccn2)cc1	/	/	-15%	-30%	3%	?
CCN(CCCNC(=O)CN1N=C(c2ccc(OC)cc2)CCC1=O)c1cccc(C)c1	/	/	40µM*	79µM*	15%	?
C=CCn1c(NC(C)c2cc(Cl)ccc2O)nc2ccccc21 (stereo not drawn)	14%	-2%	13%	-30%	3%	34%
Cc1ccccc1-c1cc(C(=O)NCc2ccco2)n(CC2CC(c3cccnc3)=NO2)n1 (stereo not drawn)	-8%	-20%	?	-33%	-9%	11%
CC(=O)Nc1ccc(Nc2nc(-c3cc4ccccc4oc3=O)cs2)cc1	-1%	-8%	-18%	-6%	4%	19%
O=C(Nc1ccon1)C1CCN(S(=O)(=O)c2cccs2)CC1	-15%	3.4µM*	-1%	?	-25%	4%
CC1(C)CC(=O)C(N=Nc2ccc(S(=O)(=O)N3CCOCC3)cc2)=C(O)C1	18%	?	-16%	35µM*	12%	3%
COc1ccc(S(=O)(=O)n2ccnc2)cc1C(C)(C)C	/	/	-23%	-16%	3%	14%
O=C(NCCc1ccc(Cl)cc1)C1CCN(S(=O)(=O)c2ccc(-n3cnnn3)cc2)CC1	4%	?	-3%	79µM*	-3%	-11%
COc1ccc(CNC(=O)CSCc2ccc(C)cc2)c(OC)c1	/	/	6%	-3%	9%	58%
CN(C)c1ccc2c(c1)Sc1cc(N(C)C)ccc1N2C(=O)c1ccccc1	?	2%	8.9µM*	14µM*	-3%	13µM*
CCCSc1ncc(Cl)c(C(=O)Nc2ccc(S(=O)(=O)N3CCCCC3C)cc2)n1 (stereo not drawn)	/	/	-18%	-14%	5%	22%
COc1ccc(CN2CCN(C(=O)c3ccccc3F)CC2)c(OC)c1OC	/	2%	/	1.8µM*	4%	?
Cn1c(SCCC#N)nnc1-c1ccc(F)cc1	10%	/	/	/	/	/
O=C1CCc2cc(S(=O)(=O)Nc3ccc4ccccc4c3)ccc2N1	/	/	/	-22%	/	/
SMILES	L3MBTL1 block	PLK1 PBD block	BAZ2B block	JMJD2A Tudor	VDR inhibitor	HP1b chromo inh
Cc1c(C)c2c(OCC(=O)O)cc3c(c2oc1=O)CCC(C)(C)O3	/	-6%	-17%	-1%	-16%	58%
COc1ccccc1C(=O)NCCNC(=O)c1ccco1	25%	27µM*	1%	25µM*	4%	?
O=C(C[C@@H]1C/C=C\C[C@H](NC(=O)OCC2c3ccccc3-c3ccccc32)C(=O)OC[C@H]2CCCN2C1=O)NCCO	-3%	-13%	/	-22%	-32%	26%
CC1CCCN(CCCCOc2cccc(Br)c2)C1 (stereo not drawn)	-11%	-6%	50µM*	50µM*	27%	-14%
COc1ccccc1CNc1nc(-c2ccco2)nn1C(=O)c1ccccc1[N+](=O)[O-]	/	/	?	?	12%	-1%
CCCC(=O)C1C(=O)CC(C)(C)C(c2cc(C)no2)C1=O (stereo not drawn)	10%	-1%	-11%	50µM*	3%	10%
O=C(Nc1ccc2c(c1)CCCN2C(=O)c1cccs1)c1ccccc1	/	21µM*	?	?	-24%	-12%
CCOCCCNCC(=O)Nc1ccc(OC(F)(F)F)cc1	/	-5%	79µM*	40µM*	-7%	?
CC(=O)OCC1OC(n2cc(F)c(=O)[nH]c2=O)C(OC(C)=O)C1OC(C)=O (stereo not drawn)	/	-8%	/	-16%	-6%	22%
CC1Cc2ccccc2N1C(=O)CSC1=NCCS1 (stereo not drawn)	-3%	?	5%	-10%	71µM*	31%
CC(NC(=O)COC(=O)COc1ccc(Cl)cc1)c1ccccc1 (stereo not drawn)	8%	-6%	/	-14%	15%	9%
Cc1ccc(-c2nn(-c3cccc(F)c3)cc2CN2CCN(c3ccccn3)CC2)o1	-19%	-18%	50µM*	35µM*	-33%	?
COc1ccc(Cc2nnc(NC(=O)C3CCCO3)s2)cc1 (stereo not drawn)	1%	1%	-37%	-5%	-13%	27%
CCCC(=O)Nc1cc(C)c(NC(=O)c2ccccn2)cn1	0%	?	50µM*	?	-9%	37%
CCCS(=O)(=O)NC(=O)C1(C)CCCN(C(=O)COc2ccccc2)C1 (stereo not drawn)	/	7%	/	/	/	/
CN(c1ccc(C(=O)Nc2ccccc2C(=O)N2CCOCC2)cc1)S(C)(=O)=O	8%	-5%	-1%	-4%	1%	38%
Cc1ccc(/C=C/c2onc(C)c2S(=O)(=O)N2CCC(C(=O)NCc3ccc(OC(C)C)cc3)CC2)cc1	/	/	-3%	-2%	11%	39%[57 µM]
Cc1cc(C)c2nc(NNC(=O)c3cc(=O)c4ccccc4o3)sc2c1	-2%	-26%	32µM*	56µM*	40µM*	?
CCN(CC)S(=O)(=O)c1ccc(C(C)NC(=O)Cc2c[nH]c3ccccc23)cc1 (stereo not drawn)	/	-4%	-12%	-18%	2%	-10%
CCOc1ccc(N=C2Sc3nc4ccc(C)cc4cc3CN2CCOC)cc1	/	-7%	?	-18%	3%	12%
COc1ccc2c(-c3ccccc3)cc(SCC(=O)NC3CCS(=O)(=O)C3)nc2c1 (stereo not drawn)	-10%	-3%	-12%	-34%	-15%	11%
